# Reference: article PMC7862700, “An all-to-all approach to the identification of sequence-specific readers for epigenetic DNA modifications on cytosine”
# What was measured:
# Test in all cases: DAPPL (digital affinity profiling via proximity ligation, sequencing); 10 mM Tris-HCl pH 7.5, 50 mM NaCl, 1 mM DTT, 4% glycerol, room temperature, 30 min; GST-TFs on glutathione beads, 16-mer random dsDNA library, 0.1% formaldehyde crosslink after washing; high values mean tight binding
# FLI1 = biological target: T1, FLI1 (Homo sapiens, UniProt Q01543 1-452); settings: protein: recombinant; tags: N-terminal GST; dsDNA, one strand shown
# T1 sequence: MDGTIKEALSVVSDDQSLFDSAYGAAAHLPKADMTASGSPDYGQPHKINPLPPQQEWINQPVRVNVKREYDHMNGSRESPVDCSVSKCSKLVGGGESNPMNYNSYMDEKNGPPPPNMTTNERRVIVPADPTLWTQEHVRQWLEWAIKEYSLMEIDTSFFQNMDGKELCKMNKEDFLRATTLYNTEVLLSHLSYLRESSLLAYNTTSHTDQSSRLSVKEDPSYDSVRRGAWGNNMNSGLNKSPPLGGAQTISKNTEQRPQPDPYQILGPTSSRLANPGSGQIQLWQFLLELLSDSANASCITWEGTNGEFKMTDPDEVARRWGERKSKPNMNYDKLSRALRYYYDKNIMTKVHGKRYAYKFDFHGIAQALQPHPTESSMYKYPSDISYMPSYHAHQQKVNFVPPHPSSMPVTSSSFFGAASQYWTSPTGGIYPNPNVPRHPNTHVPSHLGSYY
# In short: (§1)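 Each value of binding signal is a hexamer's read frequency for a factor divided by the same hexamer's frequency in the tag-only sample. Barcoded, bead-captured GST fusions of human transcription factors made in yeast were pooled with that sample and incubated with 200 nmole of a random double-stranded 16-mer DNA library in Tris/NaCl/DTT/glycerol buffer at room temperature for 30 min. Washing, 0.1% formaldehyde crosslinking, proximity ligation, PCR and Illumina NextSeq500 sequencing followed.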
# ELK1 = biological target: T2, ELK1 (Homo sapiens, UniProt P19419 1-428); settings: protein: recombinant; tags: N-terminal GST; dsDNA, one strand shown
# T2 sequence: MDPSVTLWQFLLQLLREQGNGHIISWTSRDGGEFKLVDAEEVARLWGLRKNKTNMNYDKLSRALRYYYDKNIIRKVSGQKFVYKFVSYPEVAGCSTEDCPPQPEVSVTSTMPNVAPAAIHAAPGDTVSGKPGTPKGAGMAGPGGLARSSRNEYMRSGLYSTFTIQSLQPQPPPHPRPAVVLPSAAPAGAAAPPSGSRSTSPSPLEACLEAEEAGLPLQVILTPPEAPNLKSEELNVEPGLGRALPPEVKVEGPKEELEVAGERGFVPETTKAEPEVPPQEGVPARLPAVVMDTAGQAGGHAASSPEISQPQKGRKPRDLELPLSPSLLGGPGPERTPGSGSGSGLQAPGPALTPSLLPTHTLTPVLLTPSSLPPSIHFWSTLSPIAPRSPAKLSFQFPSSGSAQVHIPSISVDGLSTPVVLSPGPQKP
# In short: as §1
# GABPA = biological target: T3, GABPA (Homo sapiens, UniProt Q06546 1-454); settings: protein: recombinant; tags: N-terminal GST; dsDNA, one strand shown
# T3 sequence: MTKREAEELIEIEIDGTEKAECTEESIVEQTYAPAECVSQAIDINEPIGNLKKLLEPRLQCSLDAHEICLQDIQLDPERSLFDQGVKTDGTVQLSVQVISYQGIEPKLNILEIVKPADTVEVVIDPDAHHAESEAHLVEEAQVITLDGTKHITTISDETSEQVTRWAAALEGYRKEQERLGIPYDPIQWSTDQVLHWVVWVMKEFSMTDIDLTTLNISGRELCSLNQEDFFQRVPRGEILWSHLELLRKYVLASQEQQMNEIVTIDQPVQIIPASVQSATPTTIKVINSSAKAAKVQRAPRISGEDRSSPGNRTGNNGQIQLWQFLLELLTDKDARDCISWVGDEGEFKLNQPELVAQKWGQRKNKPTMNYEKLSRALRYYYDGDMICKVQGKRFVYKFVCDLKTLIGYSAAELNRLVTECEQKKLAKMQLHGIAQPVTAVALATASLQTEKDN
# In short: as §1
# ERG = biological target: T4, ERG (Homo sapiens, UniProt P11308 1-479); settings: protein: recombinant; tags: N-terminal GST; dsDNA, one strand shown
# T4 sequence: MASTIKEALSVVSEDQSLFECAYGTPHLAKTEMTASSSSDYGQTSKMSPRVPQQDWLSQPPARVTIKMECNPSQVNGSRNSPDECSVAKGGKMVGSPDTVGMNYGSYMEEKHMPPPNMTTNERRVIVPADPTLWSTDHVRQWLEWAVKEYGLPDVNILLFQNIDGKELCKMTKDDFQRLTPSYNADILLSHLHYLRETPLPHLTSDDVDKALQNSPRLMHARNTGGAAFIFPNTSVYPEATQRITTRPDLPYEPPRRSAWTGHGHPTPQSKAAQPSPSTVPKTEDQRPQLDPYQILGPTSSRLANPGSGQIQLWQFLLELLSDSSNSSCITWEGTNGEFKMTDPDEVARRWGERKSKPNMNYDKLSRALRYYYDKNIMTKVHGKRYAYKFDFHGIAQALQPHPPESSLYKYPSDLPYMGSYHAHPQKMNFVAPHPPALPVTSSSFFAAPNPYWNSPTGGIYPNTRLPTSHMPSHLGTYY
# In short: as §1
# ELF1 = ELF1 (Homo sapiens, UniProt P32519 1-619); settings: protein: recombinant; tags: N-terminal GST; dsDNA, one strand shown
# In short: as §1
# EHF = biological target: T5, EHF (Homo sapiens, UniProt Q9NZC4 1-300); settings: protein: recombinant; tags: N-terminal GST; dsDNA, one strand shown
# T5 sequence: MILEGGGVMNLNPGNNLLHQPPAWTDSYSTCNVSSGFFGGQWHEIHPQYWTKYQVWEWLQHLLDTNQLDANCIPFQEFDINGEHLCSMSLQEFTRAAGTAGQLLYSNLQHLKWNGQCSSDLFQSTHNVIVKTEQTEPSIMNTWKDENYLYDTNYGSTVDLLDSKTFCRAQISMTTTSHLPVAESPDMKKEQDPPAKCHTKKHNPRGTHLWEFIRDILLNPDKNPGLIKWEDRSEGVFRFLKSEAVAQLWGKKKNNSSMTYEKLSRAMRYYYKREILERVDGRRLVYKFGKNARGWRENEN
# In short: as §1
# SPI1 = SPI1 (Homo sapiens, UniProt P17947 1-270); settings: protein: recombinant; tags: N-terminal GST; dsDNA, one strand shown
# In short: as §1
# SPIB = SPIB (Homo sapiens, UniProt Q01892 1-262); settings: protein: recombinant; tags: N-terminal GST; dsDNA, one strand shown
# In short: as §1
# ELK3 = biological target: T6, ELK3 (Homo sapiens, UniProt P41970 1-407); settings: protein: recombinant; tags: N-terminal GST; dsDNA, one strand shown
# T6 sequence: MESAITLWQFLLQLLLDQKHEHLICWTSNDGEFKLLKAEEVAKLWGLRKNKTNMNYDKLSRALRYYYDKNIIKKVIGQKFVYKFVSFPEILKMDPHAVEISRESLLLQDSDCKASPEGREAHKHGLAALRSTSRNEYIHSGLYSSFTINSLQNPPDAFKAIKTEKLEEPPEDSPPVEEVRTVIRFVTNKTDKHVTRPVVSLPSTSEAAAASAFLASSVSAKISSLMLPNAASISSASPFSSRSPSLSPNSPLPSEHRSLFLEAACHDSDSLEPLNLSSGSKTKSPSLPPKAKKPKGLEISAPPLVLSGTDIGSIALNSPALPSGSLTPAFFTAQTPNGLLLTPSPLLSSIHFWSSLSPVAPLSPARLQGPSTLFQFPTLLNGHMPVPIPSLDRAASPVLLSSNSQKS
# In short: as §1
# FEV = biological target: T7, FEV (Homo sapiens, UniProt Q99581 1-238); settings: protein: recombinant; tags: N-terminal GST; dsDNA, one strand shown
# T7 sequence: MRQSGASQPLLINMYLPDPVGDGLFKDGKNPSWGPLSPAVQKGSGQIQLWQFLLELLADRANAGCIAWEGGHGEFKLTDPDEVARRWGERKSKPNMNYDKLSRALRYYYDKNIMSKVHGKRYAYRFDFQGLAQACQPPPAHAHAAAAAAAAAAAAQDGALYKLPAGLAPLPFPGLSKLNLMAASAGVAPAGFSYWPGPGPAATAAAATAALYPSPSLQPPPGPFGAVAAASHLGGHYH
# In short: as §1
# ETV5 = ETV5 (Homo sapiens, UniProt P41161 1-510); settings: protein: recombinant; tags: N-terminal GST; dsDNA, one strand shown
# In short: as §1
# HSF1 = HSF1 (Homo sapiens, UniProt Q00613 1-529); settings: protein: recombinant; tags: N-terminal GST; chain copies: 3; dsDNA, one strand shown
# In short: as §1
# SPIC = biological target: T8, SPIC (Homo sapiens, UniProt Q8N5J4 1-248); settings: protein: recombinant; tags: N-terminal GST; dsDNA, one strand shown
# T8 sequence: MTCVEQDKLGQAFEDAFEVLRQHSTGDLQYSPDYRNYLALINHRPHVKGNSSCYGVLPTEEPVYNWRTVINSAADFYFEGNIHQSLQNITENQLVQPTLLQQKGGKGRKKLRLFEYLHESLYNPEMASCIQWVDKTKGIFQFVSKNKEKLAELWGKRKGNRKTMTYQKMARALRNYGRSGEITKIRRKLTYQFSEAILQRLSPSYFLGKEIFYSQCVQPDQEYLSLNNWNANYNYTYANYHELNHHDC
# In short: as §1
# ELF4 = ELF4 (Homo sapiens, UniProt Q99607 1-663); settings: protein: recombinant; tags: N-terminal GST; dsDNA, one strand shown
# In short: as §1
# ELK4 = biological target: T9, ELK4 (Homo sapiens, UniProt P28324-2 1-405); settings: protein: recombinant; tags: N-terminal GST; dsDNA, one strand shown
# T9 sequence: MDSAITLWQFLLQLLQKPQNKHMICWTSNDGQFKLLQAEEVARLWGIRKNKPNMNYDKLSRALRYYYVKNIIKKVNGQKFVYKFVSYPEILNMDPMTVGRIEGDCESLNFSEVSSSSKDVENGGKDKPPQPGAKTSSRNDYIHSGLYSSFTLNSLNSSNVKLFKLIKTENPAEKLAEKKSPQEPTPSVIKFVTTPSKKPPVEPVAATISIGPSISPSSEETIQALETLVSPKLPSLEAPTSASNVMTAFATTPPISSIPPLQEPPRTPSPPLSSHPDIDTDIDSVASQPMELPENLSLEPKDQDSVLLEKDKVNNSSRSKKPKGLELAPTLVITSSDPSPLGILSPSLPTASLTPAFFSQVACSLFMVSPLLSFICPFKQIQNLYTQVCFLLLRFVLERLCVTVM
# In short: as §1
# ETV2 = biological target: T10, ETV2 (Homo sapiens, UniProt O00321 1-342); settings: protein: recombinant; tags: N-terminal GST; dsDNA, one strand shown
# T10 sequence: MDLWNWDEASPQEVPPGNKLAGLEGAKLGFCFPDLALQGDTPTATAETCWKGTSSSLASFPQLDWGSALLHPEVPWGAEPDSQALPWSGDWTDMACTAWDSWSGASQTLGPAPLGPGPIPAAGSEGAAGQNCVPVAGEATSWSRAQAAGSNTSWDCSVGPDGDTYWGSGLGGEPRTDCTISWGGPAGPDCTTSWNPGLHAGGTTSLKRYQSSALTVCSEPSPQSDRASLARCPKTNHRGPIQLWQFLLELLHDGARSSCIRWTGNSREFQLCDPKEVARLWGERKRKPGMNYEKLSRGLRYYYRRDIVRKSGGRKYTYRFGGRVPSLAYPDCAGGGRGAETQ
# In short: as §1
# ELF3 = biological target: T11, ELF3 (Homo sapiens, UniProt P78545 1-371); settings: protein: recombinant; tags: N-terminal GST; dsDNA, one strand shown
# T11 sequence: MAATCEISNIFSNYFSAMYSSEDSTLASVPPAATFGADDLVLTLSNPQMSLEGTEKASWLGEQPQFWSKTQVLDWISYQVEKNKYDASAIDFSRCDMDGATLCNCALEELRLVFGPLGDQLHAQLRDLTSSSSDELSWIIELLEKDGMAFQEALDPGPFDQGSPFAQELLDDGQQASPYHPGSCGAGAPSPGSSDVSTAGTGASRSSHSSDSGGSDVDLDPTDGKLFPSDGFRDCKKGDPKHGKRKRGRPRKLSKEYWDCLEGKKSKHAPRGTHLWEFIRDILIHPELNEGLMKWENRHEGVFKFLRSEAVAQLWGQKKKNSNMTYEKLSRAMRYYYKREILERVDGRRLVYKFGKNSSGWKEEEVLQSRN
# In short: as §1
# CRX = CRX (Homo sapiens, UniProt O43186 1-299); settings: protein: recombinant; tags: N-terminal GST; dsDNA, one strand shown
# In short: as §1
# ETV1 = ETV1 (Homo sapiens, UniProt P50549 1-477); settings: protein: recombinant; tags: N-terminal GST; dsDNA, one strand shown
# In short: as §1
# CRX, sequence (O43186 whole entry): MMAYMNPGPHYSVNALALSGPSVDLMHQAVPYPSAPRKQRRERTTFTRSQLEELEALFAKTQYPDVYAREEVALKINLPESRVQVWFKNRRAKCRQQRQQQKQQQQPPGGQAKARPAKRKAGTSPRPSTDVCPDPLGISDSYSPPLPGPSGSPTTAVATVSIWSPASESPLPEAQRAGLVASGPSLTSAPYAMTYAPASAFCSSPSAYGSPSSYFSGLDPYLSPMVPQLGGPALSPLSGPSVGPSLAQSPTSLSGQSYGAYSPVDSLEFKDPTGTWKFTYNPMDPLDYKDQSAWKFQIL
# SPIB, sequence (Q01892 whole entry): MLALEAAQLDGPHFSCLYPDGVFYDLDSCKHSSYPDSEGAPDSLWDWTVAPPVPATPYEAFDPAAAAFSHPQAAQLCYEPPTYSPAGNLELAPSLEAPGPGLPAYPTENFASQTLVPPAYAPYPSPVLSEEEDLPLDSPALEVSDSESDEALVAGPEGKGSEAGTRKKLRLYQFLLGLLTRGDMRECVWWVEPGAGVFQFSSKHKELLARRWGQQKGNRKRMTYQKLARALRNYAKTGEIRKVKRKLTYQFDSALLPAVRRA
# ETV1, sequence (P50549 whole entry): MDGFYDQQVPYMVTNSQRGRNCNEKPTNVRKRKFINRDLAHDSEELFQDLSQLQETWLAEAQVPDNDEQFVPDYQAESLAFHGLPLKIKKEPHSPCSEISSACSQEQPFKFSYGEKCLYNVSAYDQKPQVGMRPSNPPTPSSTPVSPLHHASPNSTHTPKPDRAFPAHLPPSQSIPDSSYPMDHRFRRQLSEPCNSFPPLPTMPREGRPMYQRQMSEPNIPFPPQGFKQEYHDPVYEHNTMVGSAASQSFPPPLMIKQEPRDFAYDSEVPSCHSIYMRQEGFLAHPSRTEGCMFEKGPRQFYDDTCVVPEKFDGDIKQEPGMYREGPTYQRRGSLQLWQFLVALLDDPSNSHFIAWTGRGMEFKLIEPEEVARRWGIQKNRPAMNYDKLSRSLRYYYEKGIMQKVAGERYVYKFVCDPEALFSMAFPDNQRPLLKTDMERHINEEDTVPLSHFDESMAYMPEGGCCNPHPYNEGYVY
# ELF4, sequence (Q99607 whole entry): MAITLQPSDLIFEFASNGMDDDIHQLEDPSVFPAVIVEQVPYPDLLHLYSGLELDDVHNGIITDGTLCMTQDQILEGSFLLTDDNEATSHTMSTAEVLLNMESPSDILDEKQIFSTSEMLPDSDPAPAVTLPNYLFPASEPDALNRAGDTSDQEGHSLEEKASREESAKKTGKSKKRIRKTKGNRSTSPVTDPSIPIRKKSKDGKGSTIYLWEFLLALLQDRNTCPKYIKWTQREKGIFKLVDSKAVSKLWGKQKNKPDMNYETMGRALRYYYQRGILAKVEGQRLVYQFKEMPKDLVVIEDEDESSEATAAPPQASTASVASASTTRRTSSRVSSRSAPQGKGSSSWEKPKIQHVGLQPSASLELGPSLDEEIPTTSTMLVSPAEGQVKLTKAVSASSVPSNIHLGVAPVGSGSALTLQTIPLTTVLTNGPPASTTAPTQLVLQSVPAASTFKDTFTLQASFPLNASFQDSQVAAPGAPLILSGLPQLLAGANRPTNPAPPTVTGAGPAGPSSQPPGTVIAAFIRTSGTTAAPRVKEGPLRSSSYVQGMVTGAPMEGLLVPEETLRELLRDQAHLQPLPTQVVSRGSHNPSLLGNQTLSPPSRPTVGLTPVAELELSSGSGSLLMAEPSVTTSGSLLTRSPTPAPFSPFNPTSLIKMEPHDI
# HSF1, sequence (Q00613 whole entry): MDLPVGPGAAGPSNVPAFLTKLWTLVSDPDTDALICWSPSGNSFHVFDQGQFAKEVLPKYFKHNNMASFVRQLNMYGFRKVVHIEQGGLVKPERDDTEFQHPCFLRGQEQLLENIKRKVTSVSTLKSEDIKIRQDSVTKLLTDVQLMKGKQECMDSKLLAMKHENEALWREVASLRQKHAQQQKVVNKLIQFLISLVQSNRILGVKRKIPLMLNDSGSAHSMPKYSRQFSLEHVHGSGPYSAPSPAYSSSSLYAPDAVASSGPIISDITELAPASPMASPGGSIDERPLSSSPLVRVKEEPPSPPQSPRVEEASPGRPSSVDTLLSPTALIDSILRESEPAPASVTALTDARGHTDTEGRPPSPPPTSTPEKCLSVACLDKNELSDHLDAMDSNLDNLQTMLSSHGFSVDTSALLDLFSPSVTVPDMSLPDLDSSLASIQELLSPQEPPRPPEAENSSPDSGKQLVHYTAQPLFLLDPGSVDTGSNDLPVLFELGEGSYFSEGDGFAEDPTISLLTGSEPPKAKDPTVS
# ETV5, sequence (P41161 whole entry): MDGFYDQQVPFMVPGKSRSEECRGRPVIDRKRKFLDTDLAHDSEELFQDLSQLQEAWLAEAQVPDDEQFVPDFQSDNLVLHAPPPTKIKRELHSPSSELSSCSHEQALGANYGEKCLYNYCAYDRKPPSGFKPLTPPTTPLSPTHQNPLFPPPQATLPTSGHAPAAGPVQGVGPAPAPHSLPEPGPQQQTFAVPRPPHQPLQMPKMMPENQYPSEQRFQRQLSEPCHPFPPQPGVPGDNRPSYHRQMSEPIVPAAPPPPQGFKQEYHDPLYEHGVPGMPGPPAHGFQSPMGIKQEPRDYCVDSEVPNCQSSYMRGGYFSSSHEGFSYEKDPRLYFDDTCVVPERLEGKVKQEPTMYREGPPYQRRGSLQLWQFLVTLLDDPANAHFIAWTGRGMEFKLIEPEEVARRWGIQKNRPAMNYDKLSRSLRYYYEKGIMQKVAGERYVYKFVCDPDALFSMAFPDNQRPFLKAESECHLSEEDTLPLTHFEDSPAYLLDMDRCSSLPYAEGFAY
# ELF1, sequence (P32519 whole entry): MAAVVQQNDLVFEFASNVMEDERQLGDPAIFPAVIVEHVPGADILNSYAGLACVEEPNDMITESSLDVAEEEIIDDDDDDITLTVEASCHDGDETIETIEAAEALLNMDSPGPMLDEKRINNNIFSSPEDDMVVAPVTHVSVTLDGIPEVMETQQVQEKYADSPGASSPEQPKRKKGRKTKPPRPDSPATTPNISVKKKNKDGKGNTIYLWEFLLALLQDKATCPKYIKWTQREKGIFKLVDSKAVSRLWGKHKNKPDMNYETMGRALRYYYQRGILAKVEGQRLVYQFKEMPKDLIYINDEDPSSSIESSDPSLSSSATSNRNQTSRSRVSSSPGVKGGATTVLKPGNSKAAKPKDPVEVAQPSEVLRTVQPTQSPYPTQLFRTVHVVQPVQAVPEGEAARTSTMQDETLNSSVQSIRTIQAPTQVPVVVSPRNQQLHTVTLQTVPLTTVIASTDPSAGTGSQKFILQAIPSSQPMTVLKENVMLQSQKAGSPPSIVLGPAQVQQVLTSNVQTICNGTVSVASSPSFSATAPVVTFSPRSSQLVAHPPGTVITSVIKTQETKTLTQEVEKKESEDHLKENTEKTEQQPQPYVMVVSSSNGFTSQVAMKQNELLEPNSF
sequence,measurement,setting,value
AGTAAT,binding signal,FLI1,"1.02 fold enrichment (6-mer frequency, TF over GST control)"
same,binding signal,ELK1,"1.1 fold enrichment (6-mer frequency, TF over GST control)"
same,binding signal,GABPA,"1.16 fold enrichment (6-mer frequency, TF over GST control)"
same,binding signal,ERG,"1.09 fold enrichment (6-mer frequency, TF over GST control)"
same,binding signal,ELF1,"1.12 fold enrichment (6-mer frequency, TF over GST control)"
same,binding signal,EHF,"1.19 fold enrichment (6-mer frequency, TF over GST control)"
same,binding signal,SPI1,"1.17 fold enrichment (6-mer frequency, TF over GST control)"
same,binding signal,SPIB,"1.1 fold enrichment (6-mer frequency, TF over GST control)"
same,binding signal,ELK3,"1.12 fold enrichment (6-mer frequency, TF over GST control)"
same,binding signal,FEV,"1.05 fold enrichment (6-mer frequency, TF over GST control)"
same,binding signal,ETV5,"1.12 fold enrichment (6-mer frequency, TF over GST control)"
same,binding signal,HSF1,"1.3 fold enrichment (6-mer frequency, TF over GST control)"
same,binding signal,SPIC,"1.12 fold enrichment (6-mer frequency, TF over GST control)"
same,binding signal,ELF4,"1.1 fold enrichment (6-mer frequency, TF over GST control)"
same,binding signal,ELK4,"1.08 fold enrichment (6-mer frequency, TF over GST control)"
same,binding signal,ETV2,"1.24 fold enrichment (6-mer frequency, TF over GST control)"
same,binding signal,ELF3,"1.08 fold enrichment (6-mer frequency, TF over GST control)"
same,binding signal,CRX,"1.61 fold enrichment (6-mer frequency, TF over GST control)"
same,binding signal,ETV1,"1.06 fold enrichment (6-mer frequency, TF over GST control)"
